The text below walks through data of PubChem BioAssay AID652054 (National Center for Advancing Translational Sciences (NCATS), 2013).

Molecules are shown by their SMILES. Out of some 360,000 compounds screened, about 9,100 (2.5%) were called active. Inconclusive results (about 4%) are left out. No stated cut-off is given here; in the data, active means max response below about -50%; inconclusive means no clear call, values can overlap the other calls; inactive means above that. The sample as a whole holds a higher share of actives than the screen did.
On the % scale 0 is the no-effect control and ±100 the full control effect.

Chain of D(3) dopamine receptor (Homo sapiens) (P35462 whole entry, looked up): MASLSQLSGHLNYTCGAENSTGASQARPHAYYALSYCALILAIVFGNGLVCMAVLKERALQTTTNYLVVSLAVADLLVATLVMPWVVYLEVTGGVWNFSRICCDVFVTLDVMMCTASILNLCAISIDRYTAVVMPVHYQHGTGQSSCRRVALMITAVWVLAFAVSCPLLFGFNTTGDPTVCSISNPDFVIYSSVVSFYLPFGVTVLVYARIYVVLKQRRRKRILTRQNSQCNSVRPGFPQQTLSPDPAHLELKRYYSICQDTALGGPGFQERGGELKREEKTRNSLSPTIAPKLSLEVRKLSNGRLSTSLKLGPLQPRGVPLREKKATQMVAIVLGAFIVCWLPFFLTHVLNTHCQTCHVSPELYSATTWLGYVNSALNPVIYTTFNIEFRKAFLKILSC

In this assay the target is D(3) dopamine receptor (Homo sapiens) (UniProt P35462). As to the kind of experiment: qHTS of D3 Dopamine Receptor Antagonist: qHTS. To be noted: D3R cells, DiscoveRx beta-arrestin luminescence, antagonist mode; hits give low values. Summed up:
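Cells expressing the human receptor were seeded at 1500 cells/well, incubated overnight at 37 degrees C in 5% CO2, then exposed to library compounds with dopamine controls for 90 minutes at 37 degrees C before luminescent detection.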
Turning to `CCc1nc2ccc(C(=O)Nc3cc(-c4ccccc4)ccc3OC)cn2c1N(CC)CC(=O)N(C)C`, the max response, negative = inhibition was -16.4% (inactive).
Consider `CCNC(=O)C1(C)CCCN(C(=O)c2c(C)noc2C)C1` (centres undefined), for which the max response, negative = inhibition was 0% (inactive).
Take `CCCCN(C=O)c1c(CC)nc2c(OCc3ccccc3C(=O)OC)cccn12`: the max response, negative = inhibition is -3.94% (inactive).
Consider `CC(C)Nc1nc(NCCOc2ccccc2Cl)c2sccc2n1`, for which the max response, negative = inhibition is 0% (inactive).
For `C[C@H](NC(=O)[C@@H]1CCCN1C(=O)[C@@H]1CCCN1C(=O)c1ccccc1)c1ccccc1`, the max response, negative = inhibition is -14.2% (inactive).
As for `Cc1cccc(CN2CCN(C3CN(Cc4cn(Cc5ccccc5F)nn4)S(=O)(=O)C3)CC2)c1` (centres undefined), the max response, negative = inhibition was 6.92% (inactive).
As for `CN1OC[C@@H]2CN(C(=O)c3cccc4ccccc34)[C@H](c3ccc(N4CCCCC4)cc3)C[C@@H]21`, the max response, negative = inhibition was 0.382% (inactive).
With `O=C(NCc1ccc2c(c1)OCO2)c1cc2c(s1)CS(=O)(=O)C2` the figure was -163% (active); with `CCC(C(=O)Nc1c(C)cccc1C)n1c(-c2cc(C)cs2)nc2ccccc21` (centres undefined), -4.88% (inactive); with `O=C(COc1cc2oc(=O)c3c(c2cc1Cl)CCC3)NCCCN1CCOCC1`, -19% (inactive).
Consider `CC(=O)N(C1=C(Cl)C(=O)c2ccccc2C1=O)c1ccc(C(=O)O)cc1`, for which the max response, negative = inhibition is -17.6% (inactive).
With `CCOc1c2ccc(C(=O)NCc3ccc4c(c3)OCO4)cc2nn1C` the figure was 21.7% (inactive).
Turning to `COc1cc(C=C(OC(C)=O)c2ccc3c(c2)OCO3)cc(OC)c1OC`, the max response, negative = inhibition was 24.2% (inactive).
In the case of `Cc1ccc2c(c1)C1CN(C)CCC1N2C(=S)Nc1ccc(OC(F)F)cc1` (centres undefined), the max response, negative = inhibition was -6.37% (inactive).
Turning to `CCCNC(=O)C1(C)CCCN(Cc2cccc(C(F)(F)F)c2)C1` (centres undefined), the max response, negative = inhibition was 27.1% (inactive).
For `O=C(Cc1ccccc1)N/N=C/c1ccc(Cl)cc1Cl`, the max response, negative = inhibition is -15.7% (inactive).
Take `COc1cc(C(=O)NCC(c2ccco2)N2CCCC2)ccc1OCc1ccccc1` (centres undefined): the max response, negative = inhibition was 4.86% (inactive).
Regarding `Cc1cccc(OCC(=O)Nc2ccc(NC(=O)c3ccco3)c(C)c2)c1`, the max response, negative = inhibition was -6.83% (inactive).
Turning to `O=C(CSc1c2c(nc3ccc(Cl)cc13)CCCC2)NCc1ccco1`, the max response, negative = inhibition was -79.5% (active).
In the case of `COCCCNC(=O)c1cccc2c(-c3ccc(O)c(OC)c3)coc12`, the max response, negative = inhibition is 0.229% (inactive).
In the case of `N#Cc1nc(N)nc(N(c2ccccc2)c2ccccc2)n1`, the max response, negative = inhibition was -74% (active).
In the case of `Cc1ccccc1N1CCN(S(=O)(=O)c2ccc3ccccc3c2)CC1`, the max response, negative = inhibition is -28.5% (inactive).
As to `CCOc1ccc(CC(=O)NC2CCN(Cc3ccccc3)CC2)cc1`, the max response, negative = inhibition was -12.8% (inactive).
With `CCc1nc2c(OCCC3CCCCC3)cccn2c1N(C)C(=O)c1ccco1` the figure was -17.4% (inactive); with `O=C(Nc1ccc(F)cc1F)N1CCCN(CCOc2ccccc2)CC1`, -70.2% (active); with `COc1ccc(C(CNC(=O)c2cc(S(=O)(=O)Nc3cccc(C)c3)ccc2C)N2CCCC2)cc1` (centres undefined), -25.7% (inactive).
With `Cc1ccc(C(=O)NC(C)C(c2cccs2)N2CCOCC2)cc1C` (centres undefined) the figure was -24.7% (inactive); with `Cc1ccc(-c2nc(CSCC(=O)NC3CCN(Cc4ccccc4)CC3)c(C)o2)cc1`, -76.3% (active); with `O=C(O)c1cccc(NC(=O)c2cc(-c3cccc(Cl)c3)nc3ccccc23)c1`, 14.5% (inactive).
With `COc1ccc(CN2C(=O)C(CC(=O)NCCCCc3ccccc3)CC(C(=O)N3CCOCC3)=C2C)cc1` (centres undefined) the figure was 17.9% (inactive).
With `CNc1cnc(-c2cc(OC)c(OC)c(OC)c2)cn1`, the max response, negative = inhibition is 1.16% (inactive).
In the case of `O=c1[nH][nH]c2c1[C@H](c1ccc(Cl)cc1)O[C@H](CCc1ccccc1)C2`, the max response, negative = inhibition is -23.3% (inactive).
In the case of `OCCC#Cc1ccc(N2C(c3ccsc3)=Cc3ccc(F)cc3C2c2c[nH]c3ccccc23)cc1` (centres undefined), the max response, negative = inhibition is -3.75% (inactive).
With `COC(=O)c1sc(NC(=S)NC(=O)c2ccc(C)cc2)nc1C` the figure was 2.14% (inactive); with `O=C1c2ccccc2-c2ccccc2NC1O` (centres undefined), 0% (inactive).
`COCCSc1nnc(NC(=O)CCS(=O)(=O)Cc2ccccc2)s1`: the max response, negative = inhibition is 0.795% (inactive).
On to `CC1(C(=O)NS(=O)(=O)c2ccc(C#N)cc2)CCN1C(=O)c1ccc(C2CCCCC2)cc1` (centres undefined), for which the max response, negative = inhibition was -14.3% (inactive).
Consider `COc1ccc(S(=O)(=O)NC(=O)C2(C)CCN2C(=O)COc2ccc(Cl)cc2)cc1` (centres undefined), for which the max response, negative = inhibition was -5.73% (inactive).
Take `COc1ccc(-c2cnc3c(c2)C(=O)N([C@H](C)CO)C[C@@H](C)[C@H](CN(C)Cc2ccccc2)O3)cc1`: the max response, negative = inhibition is 14.3% (inactive).
In the case of `CCOC(=O)c1ccn(S(=O)(=O)c2ccc(C)cc2)c1-c1ccccc1`, the max response, negative = inhibition is -20.6% (inactive).
In the case of `O=C(CCCNS(=O)(=O)c1cccc2nsnc12)NCCN1CCN(c2ccccc2F)CC1`, the max response, negative = inhibition is -84.7% (active).
With `COc1ccc(NC(=O)CSc2nnnn2-c2cccc(OC)c2)cc1`, the max response, negative = inhibition was 26.1% (inactive).
With `CCCCCOc1ccc(/C=C/C(=O)NCCc2nc3ccccc3[nH]2)cc1OC` the figure was 53.6% (inactive).
With `O=[N+]([O-])c1ccccc1OCCCCN1CCCCC1`, the max response, negative = inhibition was -89.3% (active).
In the case of `c1ccc(Cc2c(-c3ccco3)nc3c4ccccc4ccn23)cc1`, the max response, negative = inhibition is 21.1% (inactive).
As to `CCOC(=O)C1=CCC(c2ccc(F)cc2)N(S(=O)(=O)c2ccc(C)cc2)C1` (centres undefined), the max response, negative = inhibition is -25.7% (inactive).
As to `COc1cc(C)c(C)cc1S(=O)(=O)N1CCCc2ccccc21`, the max response, negative = inhibition was -64.6% (active).
In the case of `COc1ccc([C@H]2CC(=O)C=C(c3ccc(CO)cc3)C2)cc1`, the max response, negative = inhibition is 3.98% (inactive).
On to `CC(=O)N/C(=C\c1ccc(F)cc1)C(=O)NC(Cc1ccccc1)C(=O)O` (centres undefined), for which the max response, negative = inhibition was 3.22% (inactive).
Consider `CC1(C(=O)NS(=O)(=O)c2cccc(F)c2)CCN1C(=O)Cc1ccc(Cl)cc1Cl` (centres undefined), for which the max response, negative = inhibition was -11% (inactive).
In the case of `CC1=C(C(=O)N(C(C)C)C(C)C)CC(CC(=O)NCCCCc2ccccc2)C(=O)N1CCC1=CCCCC1` (centres undefined), the max response, negative = inhibition is -16.1% (inactive).
With `CC1(C)CCSC(/C=C/c2ccccc2)=N1` the figure was -74.9% (active); with `O=C(CCCn1c(=O)[nH]c2cc(Cl)ccc2c1=O)NCCN1CCN(c2ccccc2)CC1`, -29.2% (inactive); with `CCOC(=O)N(C)c1c(CC)nc2c(OCc3ccccc3C(=O)OC)cccn12`, -50.7% (active).
Regarding `COc1ccc(C(C)(NC(C)=O)c2nc(-c3ccc(S(C)(=O)=O)cc3)cs2)cc1` (centres undefined), the max response, negative = inhibition is 0.123% (inactive).
Consider `CCCCOCCCNC(=O)c1ccccc1OCC`, for which the max response, negative = inhibition was -16.2% (inactive).
With `CCC1OC(C2CC2)CC2=C1C(=O)OC(C)(C)O2` (centres undefined) the figure was 14.7% (inactive).
As for `CCOc1ccccc1NC(=O)c1cc(S(=O)(=O)N2CCC3(CC2)OCCO3)ccc1F`, the max response, negative = inhibition was -83.8% (active).
With `O=C(C[n+]1ccc2c(c1)nnn2-c1ccccc1)c1ccc(Cl)cc1`, the max response, negative = inhibition was -54.4% (active).
With `NC(=O)c1ccc(NC(=O)COC(=O)c2ccc([N+](=O)[O-])cc2)cc1`, the max response, negative = inhibition is -15.1% (inactive).
Regarding `O=C(/C=C/Sc1ncn[nH]1)c1ccc(Cl)cc1`, the max response, negative = inhibition is -50.9% (active).
With `O=C(c1ccc(C(F)(F)F)cc1)N1CCC(=O)N([C@H](COCc2ccccc2)Cc2ccccc2)CC1` the figure was -26.4% (inactive).
With `COc1ccc(C(=O)OCC(=O)NCC2CCCCC2)cc1S(=O)(=O)N1CCCc2ccccc21` the figure was 8.09% (inactive); with `CCc1ccc(N(CC)c2ncnc3nc[nH]c23)cc1`, -11.5% (inactive).
With `Cc1cccc(C)c1NC(=O)c1ccc(CN2CCc3ccccc3C2)cc1` the figure was -84.7% (active).
In the case of `O=C(OCc1cn([C@H]2C[C@H](c3ccccc3)N(C(=O)c3cccs3)C[C@@H]2O)nn1)c1ccccc1`, the max response, negative = inhibition is -25.2% (inactive).
With `CC(=O)c1c(C)[nH]c(C(=O)NCCCN2CCCC2)c1C` the figure was 11.6% (inactive).
Turning to `Cc1cccc(NC(=S)NCc2ccc3[nH]c4c(c3c2)CCCC4)c1`, the max response, negative = inhibition was -3.36% (inactive).
For the compound `CCc1ccc(OC2(C)CCN(CCOc3ccc(C)cc3)C2)cc1` (centres undefined), the max response, negative = inhibition was -75% (active).
On to `O=C(c1cccc(Cl)c1)N1CCN(Cc2ccccc2)CC1`, for which the max response, negative = inhibition was 7.13% (inactive).
For `CC(=O)NC(c1cccc(F)c1)c1nc(-c2cccc(F)c2)cs1` (centres undefined), the max response, negative = inhibition was 2.77% (inactive).
With `CCOC(=O)c1c(NC(=O)COC(=O)c2ccc(S(=O)(=O)C(F)F)cc2)sc(C(=O)N(C)C)c1C` the figure was 13% (inactive); with `CCC(O)C1CCN(Cc2cn(-c3ccc(OC)cc3)nc2-c2cccc(F)c2)CC1` (centres undefined), -73% (active).
For the compound `Cc1cc2oc(=O)cc(CN(C)Cc3ccccc3)c2cc1Cl`, the max response, negative = inhibition was 9.91% (inactive).
Regarding `COC(=O)CNC(=O)c1ccccc1[N+](=O)[O-]`, the max response, negative = inhibition is 16.4% (inactive).
With `CN(Cc1ccccc1F)C(=O)C(Cc1ccccc1)NC(=O)c1ccccc1` (centres undefined) the figure was 41.6% (inactive); with `COc1ccc(OC)c(C(=O)NC2CCCc3c2cnn3-c2cc(C)cc(C)c2)c1` (centres undefined), 57.4% (inactive).
As to `COc1cc(OC)c2ccc(=O)oc2c1C(CCN1CCN(c2ccccc2)CC1)c1ccc2c(c1)OCO2` (centres undefined), the max response, negative = inhibition was -81.3% (active).
Regarding `CCCCN(Cc1ccccc1)C(=O)C1CCN(Cc2sccc2C)CC1`, the max response, negative = inhibition is -66.6% (active).
Take `Cc1cc(Br)ccc1NC(=O)CCCOc1cc(=O)n(C)c2ccccc12`: the max response, negative = inhibition was -20.6% (inactive).
Turning to `CCN(CC)C(=O)C(C)N1c2cccc3cccc(c23)S1(=O)=O` (centres undefined), the max response, negative = inhibition is -22.2% (inactive).
For `CCOC(=O)C1(C)CCCN(C(=O)c2ccc(F)c(Cl)c2)C1` (centres undefined), the max response, negative = inhibition is 104% (inactive).
Take `CC(=O)c1cc2c(cc1NC(=O)Cn1nc(-c3ccc(F)cc3)ccc1=O)OCO2`: the max response, negative = inhibition was -11.4% (inactive).
On to `CCN(CC)CCOCCOc1ccc(Cl)c2ccccc12`, for which the max response, negative = inhibition is -29.6% (inactive).
For `O=C(COC(=O)CCc1c[nH]c2ccccc12)Nc1cccc(Cl)c1`, the max response, negative = inhibition is -6.82% (inactive).
With `COc1ccc(Cl)cc1NC(=O)C(C)N1CCc2ccccc21` (centres undefined), the max response, negative = inhibition was -7.48% (inactive).
Regarding `O=c1[nH]c2ccccc2n1C1CCN(CCOc2ccccc2)CC1`, the max response, negative = inhibition was -110% (active).
Turning to `Cc1cc(C)c(NC(=O)CN2CCCCCC2)c(C)c1`, the max response, negative = inhibition was 1.9% (inactive).
As for `CC1=C(C(=O)N(C)C)CC(CC(=O)NCCN2CCOCC2)C(=O)N1Cc1ccccc1` (centres undefined), the max response, negative = inhibition was -7.58% (inactive).
